We go through 4 compounds from PubChem BioAssay.

Assay [1] in a line: small molecules captured by biotinylated probe aFSTL3 – biochemical, small-molecule microarray, fluorescence 635/667, stem cell growth factor project, primary screen (AID 1064).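 Note: measures binding of the biotinylated anti-FSTL3 antibody to printed compounds.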 The settings on record: higher = more signal.
Assay [2] in a line: binders from COS7 lysate, DM2A8 probe, primary screen, torsin A project, cell lysate, small-molecule microarray, fluorescence 635/667 (AID 1065). The settings on record: higher = more signal, COS7 lysate expressing mutant human TOR1A.
Assay [3] in a line: small molecules captured by biotinylated probe aFGF2 – biochemical, small-molecule microarray, fluorescence 635/667, stem cell growth factor project, primary screen (AID 1067).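 Note: measures binding of biotinylated aFGF2 protein to printed compounds on slides; z-score merges feature fluorescence and signal-to-noise across triplicate slides.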 The note with it: higher = more signal.
Assay [4] is described as follows: small molecules captured by biotinylated probe aFGF10 – biochemical, small-molecule microarray, fluorescence 635/667, stem cell growth factor project, primary screen (AID 1071).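 Note: score merges 667 nm spot intensity and signal to noise from triplicate slides.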 The note with it: higher = more signal.
Assay [5] concerns the target Neurogenic locus notch homolog protein 2 (Homo sapiens) (UniProt Q04721). Briefly: small molecules binding Notch2 protein – biochemical, small-molecule microarray, 635 nm fluorescence, stem cell growth factors, primary screen (AID 1073). The note with it: higher = more signal.
The target in assay [6] is Pro-neuregulin-1, membrane-bound isoform (Homo sapiens) (UniProt Q02297). Briefly: small molecules binding neuregulin-1 protein – biochemical, small-molecule microarray, fluorescence 635/667, psychiatric disease protein project, primary screen (AID 1075).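 Note: score combines 667 nm spot fluorescence with signal to noise.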 The settings on record: NRG1 binding, 635 nm fluorescence, higher = more signal.
Sequence of Pro-neuregulin-1, membrane-bound isoform (Homo sapiens) (Q02297 whole entry, looked up, the tested form may be a part, canonical isoform): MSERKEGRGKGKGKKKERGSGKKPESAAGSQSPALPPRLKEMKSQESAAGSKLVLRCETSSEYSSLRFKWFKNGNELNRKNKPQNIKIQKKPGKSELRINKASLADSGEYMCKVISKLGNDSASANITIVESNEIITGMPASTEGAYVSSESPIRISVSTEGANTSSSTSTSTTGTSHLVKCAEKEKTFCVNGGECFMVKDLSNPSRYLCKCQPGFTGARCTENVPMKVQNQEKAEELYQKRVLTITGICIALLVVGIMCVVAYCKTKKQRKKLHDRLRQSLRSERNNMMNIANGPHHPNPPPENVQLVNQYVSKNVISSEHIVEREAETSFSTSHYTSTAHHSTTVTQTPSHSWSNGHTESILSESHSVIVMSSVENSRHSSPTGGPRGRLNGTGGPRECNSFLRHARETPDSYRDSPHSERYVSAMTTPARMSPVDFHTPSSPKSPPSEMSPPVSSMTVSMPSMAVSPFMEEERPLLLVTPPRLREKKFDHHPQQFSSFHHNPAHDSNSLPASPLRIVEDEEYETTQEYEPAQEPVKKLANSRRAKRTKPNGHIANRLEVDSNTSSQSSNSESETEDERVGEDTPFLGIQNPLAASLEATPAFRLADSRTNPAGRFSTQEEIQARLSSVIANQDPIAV
The test system of assay [7] is Neuregulin-1 EGF-like domain. Briefly: small molecules binding NRG1 EGF domain – biochemical, small-molecule microarray, 635 nm fluorescence, primary screen (AID 1081).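 Note: binding of the protein to compounds printed on small-molecule microarray slides.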 The settings on record: higher = more signal.
The nature of assay [8]: FRG1 expression reporter modulators in myotubes – cell-based, C2C12 myotubes, firefly/Renilla luciferase, luminescence, FRG1 inhibition for FSHD, primary screen (AID 1084). The settings on record: FRG1 promoter luciferase, higher = more signal, called active from +8 up or from −8 down.
Assay [9] is described as follows: small molecules captured by biotinylated probe aFST – biochemical, small-molecule microarray, fluorescence 635/667, stem cell growth factor project, primary screen (AID 1086).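 Note: score merges 667 nm fluorescence with signal-to-noise of each printed compound spot.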 The settings on record: higher = more signal.
A short description of assay [10]: binders of probe aHhip on microarray, primary screen, stem cell growth factor project, biochemical, small-molecule microarray, fluorescence 635/667 (AID 1087).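 Note: score merges spot fluorescence at 667nm with spot signal to noise ratio.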 The note with it: higher = more signal.
Assay [11] deals with PRMT1 (protein arginine N-methyltransferase 1). In words: small molecules binding arginine methyltransferase PRMT1 – biochemical, small-molecule microarray, 635 nm fluorescence, primary screen (AID 1088).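 Note: binding of Prmt1 protein to compounds spotted on small-molecule microarray slides.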 The note with it: higher = more signal.
Assay [12] is described as follows: growth effects on S. cerevisiae YJM789 – YJM789 clinical isolate, OD600, 24 h, basal, primary screen (AID 1089).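 Note: growth of clinical yeast isolate S. cerevisiae YJM 789 seeded 1000 cells per well; test concentration not given here.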 The settings on record: higher = more signal, called active from +8 up or from −8 down.
The nature of assay [13]: S. pombe growth modifiers, basal conditions – strain 972, OD600, 24 h, no modulator, primary screen (AID 1090).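 Note: basal condition with compound alone and no growth modifier present; test concentration not given here.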 The settings on record: S. pombe 972 growth, higher = more signal, called active from +8 up or from −8 down.
Assay [14] is described as follows: budding yeast growth modifiers under rapamycin – strain BY4716, OD600, 96 h, primary screen (AID 1091). Note: test concentration not given here. The note with it: S. cerevisiae BY4716 + rapamycin, higher = more signal, called active from +8 up or from −8 down.
In assay [15] the target is Torsin-1A-interacting protein 2 (Homo sapiens) (UniProt Q8NFQ8). Briefly: small molecules binding lysate-expressed LULL1 – cell lysate, human LULL1 lysate, 635/667 nm fluorescence, primary screen (AID 1092).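 Note: probe is lysate of COS7 cells overexpressing human LULL1; score merges per-feature 667 nm fluorescence with signal-to-noise.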 The note with it: small-molecule microarray, hLULL1 lysate binding, 635 nm fluorescence; higher = more signal.
Sequence of Torsin-1A-interacting protein 2 (Homo sapiens) (Q8NFQ8 whole entry, looked up): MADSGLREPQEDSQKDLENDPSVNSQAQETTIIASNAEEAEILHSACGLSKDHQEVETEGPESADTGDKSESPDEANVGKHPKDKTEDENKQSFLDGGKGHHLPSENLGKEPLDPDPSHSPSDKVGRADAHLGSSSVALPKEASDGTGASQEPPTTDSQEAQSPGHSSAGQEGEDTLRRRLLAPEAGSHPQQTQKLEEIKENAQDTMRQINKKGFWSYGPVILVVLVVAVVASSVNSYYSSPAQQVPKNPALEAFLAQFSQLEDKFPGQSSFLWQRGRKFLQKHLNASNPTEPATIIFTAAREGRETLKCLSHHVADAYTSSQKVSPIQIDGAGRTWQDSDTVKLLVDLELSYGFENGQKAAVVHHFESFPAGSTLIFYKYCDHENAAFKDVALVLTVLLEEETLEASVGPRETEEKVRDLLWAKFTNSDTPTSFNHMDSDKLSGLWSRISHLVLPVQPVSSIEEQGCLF
The nature of assay [16]: optical density change of DRC41 E. coli – strain DRC41, OD650, 24 h, E. coli filamentation project, primary screen (AID 1093).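 Note: MC1000 strain lacking acrAB efflux and sulA so SOS filamentation is blocked; test concentration not given here.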 The note with it: E. coli DRC41 growth, higher = more signal, called active from +8 up or from −8 down.
Assay [17] in a line: probe aLefty2 binding to arrayed compounds – biochemical, biotinylated probe, 635/667 nm fluorescence, primary screen (AID 1094).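 Note: score merges spot fluorescence near 667 nm with spot signal-to-noise ratio.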 The settings on record: small-molecule microarray, higher = more signal.
Assay [18] concerns Noggin (protein binding on small-molecule microarray). Briefly: small molecules binding Noggin protein – biochemical, 635/667 nm fluorescence, primary screen (AID 1095).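 Note: score merges 667 nm feature fluorescence with signal to noise over triplicate slides.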 The settings on record: 635 nm fluorescence, higher = more signal.
Assay [19] concerns the target Neurogenic locus notch homolog protein 3 (Homo sapiens) (UniProt Q9UM47). Briefly: small molecules binding NOTCH3 protein – biochemical, 635/667 nm fluorescence, primary screen (AID 1096). The note with it: small-molecule microarray, 635 nm fluorescence, higher = more signal.
Assay [20] is described as follows: probe aEGFR binding to arrayed compounds – biochemical, biotinylated probe, 635/667 nm fluorescence, primary screen (AID 1097).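 Note: probe is a biotinylated anti-EGFR antibody binding compounds printed on slides; score combines fluorescence near 667 nm and signal to noise of each spot.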 The note with it: small-molecule microarray, higher = more signal.

Structures are written as SMILES. Several values for one entry are separate records, joined by “and”; a condition that tells them apart may be missing. Identical values can stand only once. Activity calls are given as the source filed them.

Sequence of Neurogenic locus notch homolog protein 2 (Homo sapiens) (Q04721 whole entry, looked up, canonical isoform): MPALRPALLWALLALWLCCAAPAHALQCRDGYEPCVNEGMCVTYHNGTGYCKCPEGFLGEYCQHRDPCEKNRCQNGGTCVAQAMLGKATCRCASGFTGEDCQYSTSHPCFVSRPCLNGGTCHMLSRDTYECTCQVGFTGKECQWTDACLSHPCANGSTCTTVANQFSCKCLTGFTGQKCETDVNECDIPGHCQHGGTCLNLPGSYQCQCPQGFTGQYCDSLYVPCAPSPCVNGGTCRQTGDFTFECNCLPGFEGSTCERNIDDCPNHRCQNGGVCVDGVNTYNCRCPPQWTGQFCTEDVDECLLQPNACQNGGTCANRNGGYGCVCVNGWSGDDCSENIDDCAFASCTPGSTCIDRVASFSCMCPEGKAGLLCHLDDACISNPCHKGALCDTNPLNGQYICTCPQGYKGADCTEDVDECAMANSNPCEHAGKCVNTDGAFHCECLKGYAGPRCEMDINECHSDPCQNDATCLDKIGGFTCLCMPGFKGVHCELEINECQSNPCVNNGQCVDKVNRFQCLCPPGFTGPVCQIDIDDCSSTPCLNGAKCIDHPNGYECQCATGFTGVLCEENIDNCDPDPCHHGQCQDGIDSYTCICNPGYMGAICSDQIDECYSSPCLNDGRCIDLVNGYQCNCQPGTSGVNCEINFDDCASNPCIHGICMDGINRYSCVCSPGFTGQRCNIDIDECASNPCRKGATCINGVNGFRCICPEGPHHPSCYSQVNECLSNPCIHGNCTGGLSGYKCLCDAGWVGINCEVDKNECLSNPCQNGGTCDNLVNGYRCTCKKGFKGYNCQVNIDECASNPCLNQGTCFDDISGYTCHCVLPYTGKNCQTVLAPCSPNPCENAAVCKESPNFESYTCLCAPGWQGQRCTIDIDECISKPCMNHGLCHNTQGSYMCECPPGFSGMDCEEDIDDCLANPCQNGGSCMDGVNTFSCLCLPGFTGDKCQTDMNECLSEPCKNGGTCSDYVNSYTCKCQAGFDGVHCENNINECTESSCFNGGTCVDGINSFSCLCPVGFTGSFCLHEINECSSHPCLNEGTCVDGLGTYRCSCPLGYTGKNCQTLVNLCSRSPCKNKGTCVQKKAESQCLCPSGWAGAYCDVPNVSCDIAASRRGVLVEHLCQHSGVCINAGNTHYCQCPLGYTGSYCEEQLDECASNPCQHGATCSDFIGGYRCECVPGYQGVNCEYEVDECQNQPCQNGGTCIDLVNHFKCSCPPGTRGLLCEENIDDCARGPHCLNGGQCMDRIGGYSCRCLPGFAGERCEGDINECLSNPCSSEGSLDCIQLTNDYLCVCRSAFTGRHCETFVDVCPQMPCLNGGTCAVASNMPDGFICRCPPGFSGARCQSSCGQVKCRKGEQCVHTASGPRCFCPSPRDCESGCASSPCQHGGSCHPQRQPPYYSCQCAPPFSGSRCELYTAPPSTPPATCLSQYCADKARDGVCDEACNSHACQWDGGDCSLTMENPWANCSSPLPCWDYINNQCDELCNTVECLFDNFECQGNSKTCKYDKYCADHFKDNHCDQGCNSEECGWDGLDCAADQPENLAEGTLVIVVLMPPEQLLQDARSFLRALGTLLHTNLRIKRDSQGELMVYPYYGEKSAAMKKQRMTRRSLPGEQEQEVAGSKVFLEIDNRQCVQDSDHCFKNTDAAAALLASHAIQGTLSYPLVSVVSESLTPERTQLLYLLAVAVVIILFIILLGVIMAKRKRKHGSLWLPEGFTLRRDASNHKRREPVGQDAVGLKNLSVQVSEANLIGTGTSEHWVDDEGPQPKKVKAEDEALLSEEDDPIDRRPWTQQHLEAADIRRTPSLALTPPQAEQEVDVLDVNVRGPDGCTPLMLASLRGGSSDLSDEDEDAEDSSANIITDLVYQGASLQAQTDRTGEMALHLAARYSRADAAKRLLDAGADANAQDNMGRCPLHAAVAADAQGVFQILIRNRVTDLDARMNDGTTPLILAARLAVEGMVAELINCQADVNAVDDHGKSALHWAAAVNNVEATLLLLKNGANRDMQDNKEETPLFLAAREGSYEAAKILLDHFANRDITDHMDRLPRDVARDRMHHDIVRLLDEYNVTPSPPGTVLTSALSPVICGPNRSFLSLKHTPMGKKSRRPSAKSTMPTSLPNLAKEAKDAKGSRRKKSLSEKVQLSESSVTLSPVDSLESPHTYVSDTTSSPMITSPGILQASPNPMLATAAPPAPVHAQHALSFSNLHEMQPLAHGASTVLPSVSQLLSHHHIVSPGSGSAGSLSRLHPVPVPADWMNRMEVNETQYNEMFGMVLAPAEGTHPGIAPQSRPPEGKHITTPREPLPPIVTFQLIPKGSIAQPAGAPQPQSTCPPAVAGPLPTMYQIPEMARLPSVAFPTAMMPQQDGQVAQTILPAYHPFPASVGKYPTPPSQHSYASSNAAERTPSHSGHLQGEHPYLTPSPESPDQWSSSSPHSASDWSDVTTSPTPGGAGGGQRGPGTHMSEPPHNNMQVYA

Regarding `O=C1C[C@]2(c3ccc([N+](=O)[O-])cc3)C(=O)N(Cc3ccccc3)c3cc(CO)ccc3[C@H]2N1C1CCCCC1`, the composite z-score in assay [1] is -0.391 and -0.0715; in assay [2], 0.0304 and -0.0759; in assay [3] it was -0.145 and 0.103; in assay [4], -0.416 and 0.208; in [5], 0.168 and 0.853; in assay [6], -0.183 and 0.819. Besides, the composite z-score in assay [7] was 1.25 and 1.12; in assay [9] it was -0.0791 and -0.129; in [10], -0.185 and 1.38; in assay [11], 1.33 and 0.39; in assay [15], 2.21 and 1.14; in assay [17] it was -0.21 and 0.668. Besides, the composite z-score in [18] was 0.469 and 0.225; in assay [19], 0.219 and 0.161; in assay [20], -0.0828 and 0.805. Also, the z-score in [8] is -0.0521 (inactive) and 0.981 (inactive); in assay [12], -0.754 (inactive) and -0.363 (inactive); in [13] it was 0.31 (inactive) and -0.838 (inactive); in assay [14], -1.02 (inactive) and 3.78 (inactive); in assay [16] it was 0.245 (inactive) and 0.545 (inactive).
For the compound `C=CCN(CCCC)C(=O)C(c1cccs1)N(CCOCCO)C(=O)/C=C\C(=O)O` (stereo not given), the composite z-score in assay [1] is 0.673 and -0.0069; in assay [2], 0.878 and 0.902; in assay [3], -0.208 and -0.23; in [4], -1.36 and 0.428; in assay [5], -1.8 and -0.746; in [6], 1.34 and 0.823. The composite z-score is 0.903 and 0.941 in assay [7]; -0.496 and -0.114 in assay [9]; -0.134 and -0.236 in assay [10]; -1.08 and 0.596 in assay [11]; 0.657 and 2.51 in assay [15]; -0.145 and -0.139 in assay [17]. Also, the composite z-score is -1.73 and -0.798 in assay [18]; -0.852 and -0.503 in [19]; -0.236 and -0.148 in [20]. Further, the z-score is -1.65 (inactive) and -0.784 (inactive) in assay [8]; -1.98 (inactive) and -1.34 (inactive) in [12]; -0.745 (inactive) and -0.342 (inactive) in assay [13]; -0.604 (inactive) and -0.397 (inactive) in [14]; 1.02 (inactive) and 1.45 (inactive) in assay [16].
Take `CCN1C(=O)[C@H]2[C@H]3[C@H](O)[C@H](O)CC(=NOC[C@@H](O)COCc4ccco4)[C@@H]3CC[C@H]2C1=O`: the composite z-score in assay [1] is -0.841 and -0.446; in assay [2], 2.37 and 0.0438; in assay [3], -0.235 and -0.132; in [4], -0.507 and 0.352; in assay [5], -0.413 and -0.498; in [6] it was -0.538 and -0.26. The composite z-score in assay [7] was 0.837 and 1.12; in assay [9] it was -0.104 and -0.45; in assay [10], -0.0645 and 0.154; in assay [11], 1.4 and 0.727; in assay [15] it was -1.03 and 0.493; in assay [17] it was -0.266 and -0.44. Also, the composite z-score in [18] is 0.445 and -0.121; in [19] it was -0.365 and -0.32; in assay [20] it was 0.0747 and -0.0413. The z-score is 0.235 (inactive) and 0.417 (inactive) in [8]; 0.686 (inactive) and 0.102 (inactive) in assay [12]; 0.315 (inactive) and 0.174 (inactive) in assay [13]; 1.29 (inactive) and 0.945 (inactive) in assay [14]; 0.0584 (inactive) and -1.13 (inactive) in [16].
For `C[C@@H]1CC[C@H]2C(=O)N3[C@@H](CC[C@@H](C)[C@@H]3c3ccc(-c4ccco4)cc3)C(=O)N2[C@H]1c1ccc(-c2ccco2)cc1`, the composite z-score was -0.23 and 1.14 in assay [1]; 0.762 and 1.98 in [2]; -0.0084 and -0.0668 in assay [3]; 0.906 and 1.16 in assay [4]; 0.422 and 1.15 in [5]; 0.992 and 0.667 in assay [6]. Besides, the composite z-score is 1.29 and 1.3 in [7]; 0.443 and 1.26 in [9]; 0.132 and 0.259 in assay [10]; 1.56 and 1.49 in [11]; 2.17 and 0.787 in assay [15]; 0.0935 and 0.525 in [17]. The composite z-score in assay [18] is 1.34 and 1.77; in [19], 1.04 and 1.06; in assay [20], 0.0374 and 0.181. In addition, the z-score is -0.248 (inactive) and 0.445 (inactive) in assay [8]; -0.0519 (inactive) and -0.0158 (inactive) in assay [12]; 0.453 (inactive) and -1.28 (inactive) in assay [13]; 0.849 (inactive) and -0.324 (inactive) in assay [14]; 0.196 (inactive) and 0.917 (inactive) in [16].
